# Test results reported in ChEMBL document CHEMBL4513216, “Probing the Open Global Health Chemical Diversity Library for Multistage-Active Starting Points for Next-Generation Antimalarials” (ACS Infect Dis, 2020).
# The campaign covered roughly 68,000 compounds. About 2,700 (4%) showed an effect of 50% or more. Many of the other results were omitted from the sample, so strong results are more common in it than they were.
# Tested on: Plasmodium berghei
# Assay: Screen against P. berghei liver stage (PbLuc), transformed with Luciferase, at 2uM
# Assay type: functional, HepG2
# Details: tested at 2 uM
row,SMILES,INHIBITION [%]
1,Cc1ccc(C2CCCCCN2CCCS(C)(=O)=O)o1 (configuration not stated),38.67
2,CNS(=O)(=O)CCCN1CCCN(Cc2ccccc2)CC1C (configuration not stated),32.03
3,COCc1cc(CC2(NCc3ccccc3Cl)COC2)no1,27.54
4,CNC(=O)c1cccc(CCNc2ncc(Br)cn2)c1,12.41
5,C[C@H](O)CNc1cc(-c2ccncc2)ncn1,-29.38
6,O=C(Nc1ccc2c(c1)OC1(CCCCC1)O2)c1ccc(=O)[nH]n1,-5.9
7,N#CCCN(c1ccccc1)S(=O)(=O)CC1CCCCO1 (configuration not stated),16.87
8,CNC(=O)N1CCc2cc(C(=O)NCC3CC3)c(NC(C)C)nc2CC1,11.9
9,CCCN1CCC(Cc2noc(-c3cc4cccnc4nc3C)n2)CC1,38.91
10,COc1ccc(C(C)NCc2ccc(OC)c(OC)c2OC)cc1F (configuration not stated),-6.67
11,NC(=O)CN1CCCN(C(=O)Cc2ccc(Br)cc2)CC1,11.24
12,CCn1c(Cn2cncn2)nnc1C1CCN(CC2[C@H]3CNC[C@@H]23)CC1 (some centres not stated),-11.68
13,Cc1noc(C)c1CN1CCc2ncc(CN(C)C)n2CC1,1.48
14,CN(C)C(=O)C1CN(Cc2ccccn2)CCN(S(C)(=O)=O)C1 (configuration not stated),25.72
15,Cc1cnn(CC(C)NCC(=O)Nc2ccc(Cl)cn2)c1 (configuration not stated),42.11
16,COc1cccc(NC(=O)N(CCC(F)(F)F)C[C@H](O)CO)c1,50.6
17,N#Cc1ccc(N2CCC3(CCC(=O)N3CCN3CCCC3)CC2)nc1,52.96
18,CC(C)c1noc(C(C)N2CCN(Cc3ccsc3)CC2)n1 (configuration not stated),60.31
19,COc1cccc(OCC(=O)NS(=O)(=O)c2ccc(C)s2)c1,51.21
20,CC(C)(C)C1CCC(O)(CNC(=O)CCS(C)(=O)=O)CC1 (configuration not stated),-16.28
21,O=C(Nc1cccnc1-n1cc(Cl)cn1)C1CC1,-43.89
22,O=c1[nH]c2nc(N3CCCC3)ncc2c(=O)n1-c1cccc(F)c1,22.51
23,Cc1ccc(CN2CCc3ncnc(-c4ccc(F)cc4)c3CC2)o1,-23.71
24,CNC(=O)C1CCC(NC(=O)c2cc(C3CC3)n(C(C)(C)C)n2)CC1 (configuration not stated),37
25,CN(CCCNC(=O)c1ccccc1OCC(N)=O)CC(F)(F)F,51.96
26,CCCc1ccc(CN2CCC3(CCC(=O)N(CCCOC)C3)CC2)o1,-26.08

row,SMILES,INHIBITION [%]
1,CC(C)n1ccc(C(=O)NCC(O)c2c(Cl)cccc2Cl)n1 (configuration not stated),-6.2
2,Cc1ccc(CN2CCc3onc(C(=O)Nc4cccnc4)c3C2)o1,34.37
3,Cc1oncc1C(=O)N1CC[C@H]2[C@H](CO[C@@H]2CNS(C)(=O)=O)C1,11.37
4,CCN1CC2(CCN(CC3COCCO3)CC2)OC1=O (configuration not stated),65.1
5,CC1CCc2nc(O)c(C(=O)NCCCN3CCN(C)CC3)cc2C1 (configuration not stated),68.39
6,Cc1nc(CN2CCCn3c(nc(Cn4cncn4)cc3=O)C2)cs1,37.6
7,CN(C)S(=O)(=O)N1CC[C@]2(O)CCN(c3ncccn3)C[C@@H]2C1,13.51
8,O=C(Nc1cccnc1)c1ccc(-n2cncn2)nn1,-7.69
9,Cc1csc(C2CCCN(C(=O)c3cnn4ccc(C)nc34)C2)n1 (configuration not stated),14.96
10,CCC[C@@H]1CN(Cc2cc3c(cc2OC)OCO3)C[C@H]1C(=O)O,-23.34
11,CN1C(=O)C2(CCN(CC3CC3)CC2)c2ccccc21,1.42
12,O=C(CNC(=O)Nc1c(F)cccc1Oc1ccccc1)NC1CC1,-40.7
13,CCc1ccc(CN(C)c2ccc(-c3nc(COC)no3)cn2)nc1,10.65
14,Cc1ccc(S(=O)(=O)NCc2cccc(C(=O)N3CCCC3)c2)cc1F,47.84
15,CSCCC(=O)N1CCCN(c2ccccc2C)CC1,0.31
16,CCNc1cc2c(nn1)CCN(C(=O)C1Cc3ccccc3S1)C2 (configuration not stated),27.6
17,COc1ccc(C2CCCN2C(=O)NCCn2ccnc2)cc1 (configuration not stated),26.61
18,O=C(NC1CC1)[C@@H]1CCO[C@@H]2CCN(CC3CCC3)C[C@H]21,9.98
19,CNC(=O)[C@H]1C[C@H]2OCC[C@H]2N(Cc2cccc3ccccc23)C1,16.6
20,Cc1nc2cc(O)nn2c(C)c1CCC(=O)N(C)CCC(C)C,65.38
21,Cc1cc(NC(=O)CN2CCCC2c2noc(C)n2)n(C)n1 (configuration not stated),50.76
22,Clc1ccc2oc(C3CCN(Cc4nc(C5CC5)no4)CC3)nc2c1,10.11
23,Cc1cc(CN2C[C@@H]3COC[C@]3(COCC(=O)N(C)C)C2)no1,64.37
24,CCN(C)Cc1n[nH]c(=O)n1-c1cc(F)ccc1C,5.78
25,Cc1nc2ccccc2nc1NCc1cccc(OCC2CCCO2)c1 (configuration not stated),17.25
26,COc1ccc(CCNC(=O)N2CCCC(c3nncn3C)C2)cc1 (configuration not stated),55.45

row,SMILES,INHIBITION [%]
1,CC(C)C1CN(C(=O)c2cc(F)cc3[nH]cnc23)CCS1 (configuration not stated),11.24
2,COCc1nnc(C(=O)N2CC(N3CCCCC3)C2)o1,-13.03
3,O=C(c1ccccn1)N1C[C@H]2CC[C@@H](C1)N(C(=O)CCc1cccs1)C2,-89.49
4,Cn1cccc1C(=O)OCCNC(=O)c1ccccc1,-9.17
5,c1ccc(-c2noc(C3CCN(CCn4cccn4)CC3)n2)cc1,43.44
6,Cc1nnc(CN2CCCC2c2ccc(C(C)(C)C)cc2)o1 (configuration not stated),29.19
7,NC(=O)CCn1cc(CNCCCc2ccccc2O)c2ccccc21,57.34
8,Cc1cc(C2CCCN(C(=O)CCc3cscn3)C2)n[nH]1 (configuration not stated),-0.13
9,CC(C)N(Cc1ccc(C#N)cc1)Cc1nnsc1Cl,22.34
10,CC(=O)N[C@@H]1CN(C(=O)c2csc(C(C)C)n2)C[C@H]1C(C)C,3.62
11,Cc1nn2cccnc2c1C(=O)N1CCCC(n2ccnc2)C1 (configuration not stated),28.51
12,COc1ccc(OCC(C)NS(C)(=O)=O)cc1 (configuration not stated),37.05
13,Cc1cc(C)c2nc(CN3CCC(CN)CC3)cc(O)c2c1,51.19
14,O=C(c1cccc(=O)[nH]1)N(Cc1ccsc1)CC1CCCO1 (configuration not stated),-2.31
15,COCCC(=O)N1CC[C@@H](N(C)C)[C@@H]1Cc1ccccc1,2.71
16,CCc1cnc(CNC(=O)NCCc2ccc(O)cc2)s1,47.59
17,N[C@H]1CN(C(=O)c2ccccc2OCc2ccccc2)C[C@@H]1C1CC1,13.86
18,CCN(C(=O)CNc1cc(C)c(F)cc1C(N)=O)C1CC1,-31.4
19,CS(=O)(=O)CCCN(CCc1cccc(F)c1)C1CC1,7.36
20,CN(C)C(=O)CN1CCC2(C1)CN(CC1CCOC1)C2 (configuration not stated),-54.01
21,CCc1cc(N(C)CCC(O)c2ccccc2)n2nccc2n1 (configuration not stated),53.12
22,CNS(=O)(=O)c1ccc(CNC(=O)C2CCCO2)cc1 (configuration not stated),52.17
23,COc1cccc(CC(=O)N2CC[C@@H](OC)[C@@H]2Cc2cccnc2)c1,8.18
24,CN(C)C(=O)c1cn[nH]c1C1CCCN1Cc1nccn1C (configuration not stated),11.2
25,COc1cccc(NC(=O)NCC(Cc2cnn(C)c2)C(N)=O)c1 (configuration not stated),55.25
26,CCn1cc(S(=O)(=O)N2CCC(C3CCCCN(C)C3=O)CC2)c(C)n1 (configuration not stated),-12.21

row,SMILES,INHIBITION [%]
1,Cc1nccnc1N1C[C@H]2CN(C3CCOCC3)C[C@@]2(C(=O)O)C1,8.93
2,CCN(Cc1cc(F)c(OC)c(Cl)c1)Cc1noc(CC(C)C)n1,71.91
3,CN(C)C(=O)c1ccc(C2CCCN2C(=O)CCC2=NNC(=O)CC2)s1 (configuration not stated),-11.64
4,O=C1NCCCC12CCN(c1nc3c(c(C(F)(F)F)n1)CCCC3)C2 (configuration not stated),1.42
5,COc1c(C(=O)N2CCOC(c3cccs3)C2)c(C)nn1C (configuration not stated),-11.34
6,CS(=O)(=O)Cc1ccc(C(=O)N2CCCC(n3cncn3)C2)o1 (configuration not stated),12.7
7,Cc1cc(N2CCc3c(ncn3C3CC3)C2)nc(N)n1,-25.22
8,Cc1ncsc1-c1nc(Cc2cccs2)nn1C1CCN(C)CC1,43.44
9,CN(Cc1ccc(Cl)s1)C(=O)c1cccc(OCC(N)=O)c1,26.14
10,O=C1CC(c2ccc(O)cc2)c2sc(C(=O)O)c(-c3ccccc3)c2N1 (configuration not stated),20.4
11,CC(C)OCCNC1(c2ccc(Cl)cc2)CCOCC1,-17.01
12,O=C(NCCCN1CCOCC1)c1cc(-c2ccccc2)[nH]n1,-55.91
13,Cc1nn(CC(=O)N(C)Cc2nncn2C(C)C)c(=O)c2ccccc12,-0.47
14,CCC(C)NC(=O)c1cc(S(N)(=O)=O)c(Br)s1 (configuration not stated),-70.18
15,CN(Cc1nc2ccccc2s1)C1CCCN(c2cccnn2)C1 (configuration not stated),29.39
16,CC(CC(=O)O)CC(=O)Nc1sc2c(c1C(N)=O)CCc1ccccc1-2 (configuration not stated),-0.22
17,FC(F)(F)c1nc(NC2CCc3ncnn3C2)c2ccccc2n1 (configuration not stated),-8.8
18,CS(=O)(=O)CCS(=O)(=O)Cc1cc(Cl)c2c(c1)OCCCO2,72.05
19,CN(C)c1ncccc1N(C)C(=O)Cn1cc(-c2ccccc2)nn1,-34.37
20,CCOC(=O)N1CCC(NC(C)c2ccccc2-n2cccn2)CC1 (configuration not stated),52.89
21,CCC1CN(CC(=O)NCCN(CC)CC)c2ccccc2S1 (configuration not stated),18.23
22,CCc1nc(C2CCCN(C(=O)C3=NN(C(C)C)C(=O)CC3)C2)no1 (configuration not stated),52.08
23,CC(=O)N1CC2(CCN(C(=O)c3cccc4[nH]ccc34)CC2)C1,3
24,Cc1noc(C(C)C)c1C(=O)N1CCC(n2cccn2)CC1,22.57
